Results on 40 molecules are retold here after ChEMBL document CHEMBL1157539, “Thousands of chemical starting points for antimalarial lead identification” (Nature, 2010).

The first assay relates to Plasmodium falciparum. Description: GSK_TCMDC: Inhibition of Plasmodium falciparum Dd2 in whole red blood cells, using parasite LDH activity as an index of growth. Test compounds present at 2uM. It is filed as functional.
On to `COc1ccc(-c2csc3ncnc(Cl)c23)cc1OC`, for which the Inhibition (usually the change of the read-out against control, counted positive when it falls) amounted to 84%.

Molecule `O=C(Nc1cccc(-c2nn3ncccc3c2-c2ccnc(Nc3cccc(-c4cnco4)c3)n2)c1)c1c(F)cccc1F` gave an Inhibition of 98%.

Regarding `CCC(C)(C)C1CCc2[nH]c3ccccc3c(=O)c2C1` (configuration not stated), the Inhibition is 96%.

`COc1ccc2nccc([C@@H](O)CN3CCC(NCC4COc5ccccc5O4)CC3)c2c1.O=C(O)C(=O)O` (some centres not stated) yielded an Inhibition of 94%.

As to `Br.CCCCCCCCn1ccc(=N)cc1`, the Inhibition turned out to be 84%.

For `CN1CCN(c2cc(-c3cccnc3)nc(-c3ccncc3)n2)CC1`, the Inhibition is on record as 89%.

Regarding `CN1CCCC(COc2cc3c(cc2Br)CCN3C(=O)Nc2ccc(-c3ccncc3)c(Cl)c2)C1` (configuration not stated), the Inhibition is reported as 96%.

`c1ccc(Nc2nc(-c3ccccn3)cs2)nc1`: the Inhibition was found to be 93%.

The molecule `CC(=O)NCCCCC1NC2(C(=O)N(Cc3ccc(C(C)(C)C)cc3)c3ccccc32)C2C(=O)N(C3CCCCC3)C(=O)C12` (configuration not stated) yielded an Inhibition of 71%.

As for `O=C(NCc1ccc2c(c1)OCO2)c1nn(CCN2CCC(N3CCCC3)CC2)cc1-c1ccc(Cl)c(Cl)c1`, the Inhibition is 17%.

Turning to `Cc1cc(N[C@@H](Cc2ccccc2)C(=O)NCc2cccc(F)c2)nc(NCc2ccccc2C)n1.O=C(O)C(F)(F)F`, the Inhibition was 75%.

Turning to `COc1cc2nc(N3CCN(C(=O)c4ccco4)CC3)nc(NCc3ccccc3)c2cc1OC`, the Inhibition is given as 99%.

In the case of `Cc1nn(C)c(C)c1CN(Cc1nc(-c2cccc(Oc3ccccc3)c2)oc1C)C1CC1`, the Inhibition is 98%.

For `CC(=O)Nc1ccc(CN(Cc2ccc(OC(C)(C)C)cc2)Cc2ccc3c(c2)OCCO3)cc1`, the Inhibition was 75%.

On to `COc1ccc(Nc2ncc3c(-c4ccc(NC(=O)c5cccc(C(F)(F)F)c5)cc4)c[nH]c3n2)cc1OC`, for which the Inhibition came to 30%.

`NC(Cc1cccc(I)c1)C(=O)NCC1CCCO1.O=C(O)C(F)(F)F` (configuration not stated) showed an Inhibition of 50%.

`COc1ccc2nccc([C@@H](O)CN3CCC(NCc4nc5c(F)cccc5[nH]4)CC3)c2c1.O=C(O)C(=O)O`: the Inhibition is reported as 6%.

In turn, `CCCCOC(=O)NCCCC[C@H](NC(=O)OC(C)(C)C)C(=O)N[C@H](C(=O)OC(c1ccccc1)c1ccccc1)[C@H]1O[C@@H](n2ccc(=O)[nH]c2=O)[C@@H]2OC(C)(C)O[C@@H]21` had an Inhibition of 65%.

Turning to `COc1ccc2nccc([C@@H](O)CN3CCC(NCCOc4ccc(F)cc4Cl)CC3)c2c1.O=C(O)C(=O)O`, the Inhibition stood at 85%.

In turn, `CCCC(=O)c1cnc2c(OCCCc3c[nH]cn3)cccc2c1Nc1c(C)cccc1C` gave an Inhibition of 14%.

In turn, `O=C(NCCCCCN1CCC(c2c[nH]c3ccccc23)C1)Nc1ccc(Cl)c(Cl)c1` (configuration not stated) displayed an Inhibition of 19%.

`Cc1cc2ncn(-c3nccc(NCc4ccc(F)c(C)c4)n3)c2cc1C.O=C(O)C(F)(F)F` showed an Inhibition of 82%.

With `COCc1cccc(-c2cc(-c3ccc(S(C)(=O)=O)cc3)cnc2N)c1`, the Inhibition is 88%.

As to `CCNc1cc(C(=O)N[C@@H](Cc2ccccc2)[C@H](O)CNC2(CC)CC2)cc(N2CCCCS2(=O)=O)c1.Cl`, the Inhibition is reported as 94%.

The molecule `Clc1ccc(CNc2nc(NCCc3c[nH]cn3)nc(NC3CCCCC3)n2)cc1` displayed an Inhibition of 1%.

`CN(C)CCNC(=O)N1CCCN(c2ncnc3cc(-c4ccc(Cl)cc4)sc23)CC1.O=C(O)C(F)(F)F` yielded an Inhibition of 21%.

Take `O=C(O)C(F)(F)F.O=c1ccc2ccc(F)c3c2n1CC3CN1CCC(NCc2cccc(-c3ccccc3F)c2)CC1` (configuration not stated): the Inhibition was 6%.

The next assay deals with HepG2. Description: GSK_TCMDC: Percent inhibition of human HepG2 cell line. Test compounds present at 10uM. It is filed as functional.
Turning to `CCC(NCc1ccc(-c2cncc(C(=O)NCC(C)C)c2)cc1)c1ccccc1.O=C(O)C(F)(F)F` (configuration not stated), the Inhibition was 14%.

Take `OC(CNCc1ccccc1Oc1ccccc1)c1cc(Br)cs1` (configuration not stated): the Inhibition came out at 0%.

`O=C(NC1CCN(Cc2ccccc2)CC1)c1cccc(-c2cc3cc(Cl)c(Cl)cc3[nH]2)c1.O=C(O)C(F)(F)F` came in with an Inhibition of 15%.

For the molecule `CCNc1cc(C(=O)N[C@@H](Cc2ccccc2)[C@H](O)CN[C@@H](C)c2cccc(OC)c2)cc(N2CCCC2=O)c1.O=CO`, the Inhibition is 5%.

For the molecule `CC[C@H](C)CNC(=O)c1cncc(-c2ccc(CNCCCc3ccccc3)cc2)c1.O=C(O)C(F)(F)F`, the Inhibition came to 19%.

`CS(=O)(=O)CCOCc1ccc(-c2ccc3ncnc(Nc4ccc(OCc5cccc(F)c5)c(Cl)c4)c3c2)o1`: the Inhibition turned out to be 1%.

`CCN1C(c2ccc(Cl)cc2)C(CNCc2ccccc2O)CC1(C)CO` (configuration not stated) had an Inhibition of 47%.

Turning to `CN1CCN(CCCNCc2ccc(Nc3nccc(Nc4ccc(Oc5ccccc5)cc4)n3)cc2)CC1`, the Inhibition is 17%.

`COc1cc(Nc2ccnc3ccc(C(F)(F)F)cc23)cc(OC)c1OC` came in with an Inhibition of 15%.

Take `O=C(O)C(F)(F)F.O=S(=O)(/C=C/c1ccccc1)N(Cc1ccc(-c2ccc(CNCCc3ccccc3)cc2)cc1)CC1CCCCN1` (configuration not stated): the Inhibition worked out at 99%.

Consider `COc1ccc2nccc(NC(=O)C3CCC(NCc4cnc(SC)c([N+](=O)[O-])c4)CC3)c2n1.Cl` (configuration not stated), for which the Inhibition is 8%.

`O=C(/C=C/c1ccc(Cl)cc1Cl)NCCCCCN1CCC(c2c[nH]c3ccccc23)CC1` gave an Inhibition of 95%.

The molecule `CCCc1cc(Cc2cnc(N)nc2N)cc(OCCCCCC(=O)O)c1OC.Cl` came in with an Inhibition of 8%.

With `COc1ccc(-c2csc3ncnc(Cl)c23)cc1OC`, the Inhibition was 0%.

`O=C(Nc1cccc(-c2nn3ncccc3c2-c2ccnc(Nc3cccc(-c4cnco4)c3)n2)c1)c1c(F)cccc1F` gave an Inhibition of 96%.

On to `CCC(C)(C)C1CCc2[nH]c3ccccc3c(=O)c2C1` (configuration not stated), for which the Inhibition worked out at 16%.

`COc1ccc2nccc([C@@H](O)CN3CCC(NCC4COc5ccccc5O4)CC3)c2c1.O=C(O)C(=O)O` (some centres not stated): the Inhibition was found to be 17%.

In the case of `Br.CCCCCCCCn1ccc(=N)cc1`, the Inhibition was 49%.

The molecule `CN1CCN(c2cc(-c3cccnc3)nc(-c3ccncc3)n2)CC1` yielded an Inhibition of 11%.

As for `CN1CCCC(COc2cc3c(cc2Br)CCN3C(=O)Nc2ccc(-c3ccncc3)c(Cl)c2)C1` (configuration not stated), the Inhibition is on record as 99%.

In turn, `c1ccc(Nc2nc(-c3ccccn3)cs2)nc1` showed an Inhibition of 45%.

`CC(=O)NCCCCC1NC2(C(=O)N(Cc3ccc(C(C)(C)C)cc3)c3ccccc32)C2C(=O)N(C3CCCCC3)C(=O)C12` (configuration not stated) had an Inhibition of 0%.

Take `O=C(NCc1ccc2c(c1)OCO2)c1nn(CCN2CCC(N3CCCC3)CC2)cc1-c1ccc(Cl)c(Cl)c1`: the Inhibition came out at 21%.

Consider `Cc1cc(N[C@@H](Cc2ccccc2)C(=O)NCc2cccc(F)c2)nc(NCc2ccccc2C)n1.O=C(O)C(F)(F)F`, for which the Inhibition is 6%.

Molecule `COc1cc2nc(N3CCN(C(=O)c4ccco4)CC3)nc(NCc3ccccc3)c2cc1OC` had an Inhibition of 16%.

In the case of `Cc1nn(C)c(C)c1CN(Cc1nc(-c2cccc(Oc3ccccc3)c2)oc1C)C1CC1`, the Inhibition turned out to be 7%.

The molecule `CC(=O)Nc1ccc(CN(Cc2ccc(OC(C)(C)C)cc2)Cc2ccc3c(c2)OCCO3)cc1` had an Inhibition of 7%.

Regarding `COc1ccc(Nc2ncc3c(-c4ccc(NC(=O)c5cccc(C(F)(F)F)c5)cc4)c[nH]c3n2)cc1OC`, the Inhibition is on record as 26%.

As for `NC(Cc1cccc(I)c1)C(=O)NCC1CCCO1.O=C(O)C(F)(F)F` (configuration not stated), the Inhibition came to 52%.

The molecule `COc1ccc2nccc([C@@H](O)CN3CCC(NCc4nc5c(F)cccc5[nH]4)CC3)c2c1.O=C(O)C(=O)O` yielded an Inhibition of 0%.

Molecule `CCCCOC(=O)NCCCC[C@H](NC(=O)OC(C)(C)C)C(=O)N[C@H](C(=O)OC(c1ccccc1)c1ccccc1)[C@H]1O[C@@H](n2ccc(=O)[nH]c2=O)[C@@H]2OC(C)(C)O[C@@H]21` returned an Inhibition of 7%.

As for `COc1ccc2nccc([C@@H](O)CN3CCC(NCCOc4ccc(F)cc4Cl)CC3)c2c1.O=C(O)C(=O)O`, the Inhibition is listed as 1%.

With `CCCC(=O)c1cnc2c(OCCCc3c[nH]cn3)cccc2c1Nc1c(C)cccc1C`, the Inhibition is given as 20%.

The molecule `O=C(NCCCCCN1CCC(c2c[nH]c3ccccc23)C1)Nc1ccc(Cl)c(Cl)c1` (configuration not stated) returned an Inhibition of 28%.

As for `Cc1cc2ncn(-c3nccc(NCc4ccc(F)c(C)c4)n3)c2cc1C.O=C(O)C(F)(F)F`, the Inhibition amounted to 10%.

Consider `COCc1cccc(-c2cc(-c3ccc(S(C)(=O)=O)cc3)cnc2N)c1`, for which the Inhibition was determined as 10%.

In turn, `CCNc1cc(C(=O)N[C@@H](Cc2ccccc2)[C@H](O)CNC2(CC)CC2)cc(N2CCCCS2(=O)=O)c1.Cl` returned an Inhibition of 59%.

The molecule `Clc1ccc(CNc2nc(NCCc3c[nH]cn3)nc(NC3CCCCC3)n2)cc1` returned an Inhibition of 0%.

For `CN(C)CCNC(=O)N1CCCN(c2ncnc3cc(-c4ccc(Cl)cc4)sc23)CC1.O=C(O)C(F)(F)F`, the Inhibition worked out at 41%.

The molecule `O=C(O)C(F)(F)F.O=c1ccc2ccc(F)c3c2n1CC3CN1CCC(NCc2cccc(-c3ccccc3F)c2)CC1` (configuration not stated) came in with an Inhibition of 29%.
